# From article PMC11006913
# Numbering of substitutions follows the chain as printed.
# Experiments:
# Test in all cases: PBM; 200 nM protein, PBS
# Settings in all cases: dsDNA, one strand shown
# HESX1 [1] = target: HESX1 (Homo sapiens, UniProt Q9UBX0 95-180, R165K)
# HESX1 [2] = target: HESX1 (Homo sapiens, UniProt Q9UBX0 95-180)
# HESX1 [3] = target: HESX1 (Homo sapiens, UniProt Q9UBX0 95-180, P111T)
# HOXB4 [4] = target: HOXB4 (Homo sapiens, UniProt P17483 148-234)
# SHOX [5] = target: SHOX (Homo sapiens, UniProt O15266 103-189)
# VENTX [6] = target: T1, VENTX (Homo sapiens, UniProt O95231 78-163, R121Q)
# T1 sequence: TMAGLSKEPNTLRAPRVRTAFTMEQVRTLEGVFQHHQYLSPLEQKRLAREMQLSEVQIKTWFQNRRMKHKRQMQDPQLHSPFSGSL
# VENTX [7] = target: T2, VENTX (Homo sapiens, UniProt O95231 78-163)
# T2 sequence: T1 sequence with Q44R
# VENTX [8] = target: T3, VENTX (Homo sapiens, UniProt O95231 78-163, Y115F)
# T3 sequence: T1 sequence with Y38F, Q44R
# HOXA2 [9] = target: HOXA2 (Homo sapiens, UniProt O43364 129-215, R185T)
# HOXB4 [10] = target: HOXB4 (Homo sapiens, UniProt P17483 148-234, V174I)
# SHOX [11] = target: SHOX (Homo sapiens, UniProt O15266 103-189, R173C)
# HOXA2 [12] = target: HOXA2 (Homo sapiens, UniProt O43364 129-215, R185K)
# HOXA2 [13] = target: HOXA2 (Homo sapiens, UniProt O43364 129-215, Y150S)
# HOXA2 [14] = target: HOXA2 (Homo sapiens, UniProt O43364 129-215)
# HESX1 [15] = target: HESX1 (Homo sapiens, UniProt Q9UBX0 95-180, R109Q)
# HESX1 [16] = target: HESX1 (Homo sapiens, UniProt Q9UBX0 95-180, F115L)
# PRRX1 = PRRX1 (Homo sapiens, UniProt P54821 80-166)
# PRRX1, sequence (P54821 80-166): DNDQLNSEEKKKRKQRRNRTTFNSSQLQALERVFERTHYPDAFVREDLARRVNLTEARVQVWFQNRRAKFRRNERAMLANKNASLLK
# HESX1 (Homo sapiens, UniProt Q9UBX0 95-180, R165K), sequence (Q9UBX0 95-180 R165K): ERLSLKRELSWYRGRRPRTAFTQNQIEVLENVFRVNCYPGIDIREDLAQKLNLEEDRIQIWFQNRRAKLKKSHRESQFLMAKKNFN
# HESX1 (Homo sapiens, UniProt Q9UBX0 95-180, P111T), sequence (Q9UBX0 95-180 P111T): as the sequence (Q9UBX0 95-180 R165K) above, with P17T, K71R counted along it
# HESX1 (Homo sapiens, UniProt Q9UBX0 95-180), sequence (Q9UBX0 95-180): as the sequence (Q9UBX0 95-180 R165K) above, with K71R counted along it
# HOXA2 (Homo sapiens, UniProt O43364 129-215, R185K), sequence (O43364 129-215 R185K): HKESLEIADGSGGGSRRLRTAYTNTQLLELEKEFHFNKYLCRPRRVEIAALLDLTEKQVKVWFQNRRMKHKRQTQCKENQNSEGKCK
# HESX1 (Homo sapiens, UniProt Q9UBX0 95-180, F115L), sequence (Q9UBX0 95-180 F115L): as the sequence (Q9UBX0 95-180 R165K) above, with F21L, K71R counted along it
# HOXA2 (Homo sapiens, UniProt O43364 129-215, R185T), sequence (O43364 129-215 R185T): as the sequence (O43364 129-215 R185K) above, with K57T counted along it
# HOXA2 (Homo sapiens, UniProt O43364 129-215, Y150S), sequence (O43364 129-215 Y150S): as the sequence (O43364 129-215 R185K) above, with Y22S, K57R counted along it
# HOXB4 (Homo sapiens, UniProt P17483 148-234, V174I), sequence (P17483 148-234 V174I): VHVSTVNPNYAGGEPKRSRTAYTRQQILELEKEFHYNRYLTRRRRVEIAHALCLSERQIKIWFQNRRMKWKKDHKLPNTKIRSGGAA
# SHOX (Homo sapiens, UniProt O15266 103-189, R173C), sequence (O15266 103-189 R173C): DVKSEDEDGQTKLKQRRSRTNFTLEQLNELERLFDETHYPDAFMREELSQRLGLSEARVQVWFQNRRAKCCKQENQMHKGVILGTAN
# HOXA2 (Homo sapiens, UniProt O43364 129-215), sequence (O43364 129-215): as the sequence (O43364 129-215 R185K) above, with K57R counted along it
# HESX1 (Homo sapiens, UniProt Q9UBX0 95-180, R109Q), sequence (Q9UBX0 95-180 R109Q): as the sequence (Q9UBX0 95-180 R165K) above, with R15Q, K71R counted along it
# SHOX (Homo sapiens, UniProt O15266 103-189), sequence (O15266 103-189): as the sequence (O15266 103-189 R173C) above, with C71R counted along it
# HOXB4 (Homo sapiens, UniProt P17483 148-234), sequence (P17483 148-234): as the sequence (P17483 148-234 V174I) above, with I27V counted along it
sequence,measurement,setting,value
AATAGTGT,binding signal,HESX1 [1],"7.52 upbm affinity estimate (log intensity, higher = more binding, comparable within an allelic series)"
same,binding signal,HESX1 [2],"7.75 upbm affinity estimate (log intensity, higher = more binding, comparable within an allelic series)"
same,binding signal,HESX1 [3],"7.31 upbm affinity estimate (log intensity, higher = more binding, comparable within an allelic series)"
CAGGGGGC,binding signal,HOXB4 [4],"7.45 upbm affinity estimate (log intensity, higher = more binding, comparable within an allelic series)"
same,binding signal,SHOX [5],"7.1 upbm affinity estimate (log intensity, higher = more binding, comparable within an allelic series)"
same,binding signal,VENTX [6],"7.88 upbm affinity estimate (log intensity, higher = more binding, comparable within an allelic series)"
same,binding signal,VENTX [7],"8.14 upbm affinity estimate (log intensity, higher = more binding, comparable within an allelic series)"
same,binding signal,VENTX [8],"7.91 upbm affinity estimate (log intensity, higher = more binding, comparable within an allelic series)"
same,binding signal,HOXA2 [9],"7.09 upbm affinity estimate (log intensity, higher = more binding, comparable within an allelic series)"
same,binding signal,HOXB4 [10],"7.54 upbm affinity estimate (log intensity, higher = more binding, comparable within an allelic series)"
same,binding signal,SHOX [11],"7.01 upbm affinity estimate (log intensity, higher = more binding, comparable within an allelic series)"
same,binding signal,HOXA2 [12],"10.1 upbm affinity estimate (log intensity, higher = more binding, comparable within an allelic series)"
same,binding signal,HOXA2 [13],"10.3 upbm affinity estimate (log intensity, higher = more binding, comparable within an allelic series)"
same,binding signal,HOXA2 [14],"7.35 upbm affinity estimate (log intensity, higher = more binding, comparable within an allelic series)"
TATCAATA,binding signal,HESX1 [1],"7.76 upbm affinity estimate (log intensity, higher = more binding, comparable within an allelic series)"
same,binding signal,HESX1 [2],"7.98 upbm affinity estimate (log intensity, higher = more binding, comparable within an allelic series)"
same,binding signal,HESX1 [15],"7.49 upbm affinity estimate (log intensity, higher = more binding, comparable within an allelic series)"
same,binding signal,HESX1 [3],"7.63 upbm affinity estimate (log intensity, higher = more binding, comparable within an allelic series)"
same,binding signal,HESX1 [16],"7.36 upbm affinity estimate (log intensity, higher = more binding, comparable within an allelic series)"
same,binding signal,PRRX1,"11.7 upbm affinity estimate (log intensity, higher = more binding, comparable within an allelic series)"
